An excerpt weighted towards active compounds, which were near 28% of everything screened.
PTK2B oligo ant: antagonists of Pyk2 self-association, primary screen, Q293 cells, FERM NanoBiT luminescence, HTS; Protein-tyrosine kinase 2-beta (Homo sapiens), Q14289; hits give low values; z-score (the deposit names both 25 µM and 10 µM); 0.83% of 99,000 active; AID 1347419, 2020;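 active = Z-score of -3 or lower, scaled per plate to the spread of control and sample wells; inactive = z-score above -3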;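 also: negative z-score means lost luminescence so less FERM oligomerization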
CYP2C19 inhib: blockers of cytochrome P450 2C19 activity – biochemical, luminescence, ADME assay, primary screen; CYP2C19 Supersomes, luciferin-H EGE luminescence, 30 min; inhibition, % at 5 µM; 21% of 96,000 active; AID 778, 2007;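 active = CYP2C19 inhibition above a set limit at 5 µM in the primary screen, cut at about 50% in these data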;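 also: plate controls were negative control wells for no effect and 2.5 mM tranylcypromine positive control for full effect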
Target sequence (P33261 whole entry, looked up): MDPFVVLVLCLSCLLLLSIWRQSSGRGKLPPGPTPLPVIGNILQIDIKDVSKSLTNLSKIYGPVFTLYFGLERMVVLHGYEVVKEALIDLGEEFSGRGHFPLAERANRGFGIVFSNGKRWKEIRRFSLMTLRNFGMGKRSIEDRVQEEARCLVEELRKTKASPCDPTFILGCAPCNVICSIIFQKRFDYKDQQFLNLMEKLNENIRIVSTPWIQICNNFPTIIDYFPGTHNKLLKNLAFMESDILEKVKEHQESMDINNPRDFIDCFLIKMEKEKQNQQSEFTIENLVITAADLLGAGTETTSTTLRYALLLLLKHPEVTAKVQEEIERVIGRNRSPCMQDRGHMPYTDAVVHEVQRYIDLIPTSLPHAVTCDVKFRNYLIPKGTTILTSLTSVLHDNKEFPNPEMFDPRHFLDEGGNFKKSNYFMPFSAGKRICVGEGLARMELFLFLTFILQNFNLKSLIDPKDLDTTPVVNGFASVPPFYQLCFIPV
CYP2C9 act: human CYP2C9 activators, primary screen, biochemical, luminescence. Cytochrome P450 2C9 (Homo sapiens), P11712. recombinant CYP2C9, luciferin-H conversion; hits give high values; factor 1 = untreated enzyme, 0 = blocked. activation factor at 5 µM. 1.4% of 96,000 active;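 active = activation factor of 2 or more for CYP2C9 at a 5 µM dose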;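 also: 0 = sulfaphenazole-blocked wells and 1 = vehicle-only wells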
CYP2C19 activ: human CYP2C19 activators, primary screen, biochemical, luminescence. activation factor at 5 µM. 96,000 tested, under 10 active. recombinant CYP2C19, luciferin-H EGE luminescence; hits give high values; 0 = fully inhibited enzyme, 1 = untreated enzyme. Cytochrome P450 2C19 (Homo sapiens), P33261;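 active = activation factor of at least 2 at 5 µM in the primary screen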;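 also: 0 = wells with 2.5 mM tranylcypromine and 1 = vehicle-only wells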
CYP2C9 inhib: blockers of cytochrome P450 2C9 activity – biochemical, luminescence, ADME assay, primary screen; CYP2C9 Supersomes, luciferin-H conversion; inhibition, % at 5 µM; 20% of 96,000 active;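 active = blocking of liver enzyme CYP2C9 beyond about 50% at 5 µM, limit read from the data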
* = called active by the depositor.

Results for COc1cc(C(=O)n2nc(C)cc2C)cc(OC)c1OC ?
PTK2B oligo ant: 0.5; CYP2C19 inhib: 24; CYP2C9 act: 0.8; CYP2C19 activ: 0.8; CYP2C9 inhib: 16

Results for Cc1ccc(-c2noc(CCC(=O)NCc3ccco3)n2)cc1 ?
PTK2B oligo ant: 0.49; CYP2C19 inhib: 13; CYP2C9 act: 0.5; CYP2C19 activ: 0.9; CYP2C9 inhib: 47

How did CCOc1ccc(S(=O)(=O)n2c(C)nc3ccccc32)cc1 do in these assays?
CYP2C19 inhib: 42; CYP2C9 act: 0.6; CYP2C19 activ: 0.6; CYP2C9 inhib: 41

How did CCN(CC)C(=O)C1CCCN(C(=O)Nc2ccccc2)C1 (stereo not drawn) do in these assays?
PTK2B oligo ant: 1.9; CYP2C19 inhib: 45; CYP2C9 act: 0.8; CYP2C19 activ: 0.6; CYP2C9 inhib: 21

How did CCC(C)[C@H](NC(=O)NC(C)C)C(=O)O (stereo partly drawn) do in these assays?
PTK2B oligo ant: 0.49

How did COc1cc(-c2nnc3n2N=C(c2ccccc2)CS3)cc(OC)c1OC do in these assays?
PTK2B oligo ant: -2.1; CYP2C19 inhib: 73*; CYP2C9 act: 0.3; CYP2C19 activ: 0.3; CYP2C9 inhib: 68*

Results for c1ccc(-n2nnnc2Oc2ccc(-n3ccnc3)cc2)cc1 ?
PTK2B oligo ant: 0.77; CYP2C19 inhib: 100*; CYP2C9 act: 0; CYP2C19 activ: 0; CYP2C9 inhib: 99*

Results for CCOC(=O)C1=NNC2C(=O)N(C3CCCCC3)C(=O)C12 (stereo not drawn) ?
PTK2B oligo ant: 0; CYP2C19 inhib: 25; CYP2C9 act: 0.9; CYP2C19 activ: 0.8; CYP2C9 inhib: 8

How did CCOc1cc(CNc2ccccc2)cc(Br)c1OCc1ccc(F)cc1 do in these assays?
PTK2B oligo ant: 0.37; CYP2C19 inhib: 33; CYP2C9 act: 0.5; CYP2C19 activ: 0.7; CYP2C9 inhib: 51*

Results for Cc1ccc(N(CC(=O)O)S(=O)(=O)c2cccc3nonc23)cc1 ?
PTK2B oligo ant: -0.08; CYP2C19 inhib: 6; CYP2C9 act: 0.9; CYP2C19 activ: 0.9; CYP2C9 inhib: 14

Results for O=C(CN1CCOCC1)OCCCC1CCCCC1 ?
PTK2B oligo ant: 0.54; CYP2C19 inhib: 73*; CYP2C9 act: 0.9; CYP2C19 activ: 0.3; CYP2C9 inhib: 8

How did S=c1[nH]nc(-c2ccc(Cl)cc2)n1Cc1ccccc1 do in these assays?
PTK2B oligo ant: -0.71

How did O=C1C(c2ccncc2)=C(O)c2ccccc21 do in these assays?
PTK2B oligo ant: 0.26; CYP2C19 inhib: 50; CYP2C9 act: 0.1; CYP2C19 activ: 0.5; CYP2C9 inhib: 92*

How did COc1cc(S(=O)(=O)NCc2ccccc2)ccc1F do in these assays?
PTK2B oligo ant: 0.55; CYP2C19 inhib: 98*; CYP2C9 act: 2.2*; CYP2C19 activ: 0; CYP2C9 inhib: -119

Results for O=C(NCC1(c2ccccc2)CCCC1)c1cccc(Br)c1 ?
PTK2B oligo ant: -1.4; CYP2C19 inhib: 1; CYP2C9 act: 0.9; CYP2C19 activ: 1; CYP2C9 inhib: 6

How did CCCOC(=O)c1c(NC(=O)CSc2nc(-c3ccco3)cc(C(F)(F)F)n2)sc(C(=O)OC)c1C do in these assays?
PTK2B oligo ant: 0.91; CYP2C19 inhib: 22; CYP2C9 act: 0.3; CYP2C19 activ: 0.8; CYP2C9 inhib: 70*

What do the screens show for `CCOC(=O)N(CC)OC(=O)Nc1ccc(Cl)cc1`?
PTK2B oligo ant: -0.51; CYP2C19 inhib: 78*; CYP2C9 act: 0.4; CYP2C19 activ: 0.2; CYP2C9 inhib: 58*

What do the screens show for `O=C(COC(=O)c1ccccc1NC(=O)c1ccco1)NCC1CCCCC1`?
PTK2B oligo ant: -0.42; CYP2C19 inhib: 79*; CYP2C9 act: 0.1; CYP2C19 activ: 0.2; CYP2C9 inhib: 95*

Results for CCCn1c(SCC(=O)NC2CCCCC2C)n[nH]c1=O (stereo not drawn) ?
PTK2B oligo ant: -0.76; CYP2C19 inhib: -24; CYP2C9 act: 1.2; CYP2C19 activ: 1.2; CYP2C9 inhib: -19

What do the screens show for `COc1ccc(-n2c(C)c(C(C)=O)c3cc(O)ccc32)cc1`?
PTK2B oligo ant: -1; CYP2C19 inhib: 90*; CYP2C9 act: 0.4; CYP2C19 activ: 0.1; CYP2C9 inhib: 61*

How did CCCC(C)C(=O)Nc1ccc(Cl)cn1 (stereo not drawn) do in these assays?
PTK2B oligo ant: -1.2; CYP2C19 inhib: 53*; CYP2C9 act: 0.9; CYP2C19 activ: 0.5; CYP2C9 inhib: 14

Results for Cc1onc(-c2c(F)cccc2Cl)c1C(=O)Nc1nnc(-c2ccccc2)s1 ?
PTK2B oligo ant: -3.1*; CYP2C19 inhib: -18; CYP2C9 act: 1.1; CYP2C19 activ: 1.2; CYP2C9 inhib: -15

How did O=C(CCN1C(=O)c2ccccc2C1=O)N1CCOCC1 do in these assays?
PTK2B oligo ant: -0.46

What do the screens show for `O=C(CSc1ccsc1[N+](=O)[O-])N1CCN(c2ccc(Cl)cc2)CC1`?
PTK2B oligo ant: 0.3

What do the screens show for `O=C(Nc1ccc(Cl)cc1)OCc1ccccn1`?
PTK2B oligo ant: -0.86

How did CC(NC(=O)C1CCC1)c1ccccc1 (stereo not drawn) do in these assays?
PTK2B oligo ant: 0.27; CYP2C19 inhib: 17; CYP2C9 act: 1; CYP2C19 activ: 0.8; CYP2C9 inhib: 3

What do the screens show for `Cc1ccc(CC(=O)Nc2nc3ccccc3s2)cc1`?
PTK2B oligo ant: -0.74; CYP2C19 inhib: 14; CYP2C9 act: 0.7; CYP2C19 activ: 0.9; CYP2C9 inhib: 34

What do the screens show for `O=C1C=C(NCc2ccncc2)CC(c2ccccc2)C1` (stereo not drawn)?
PTK2B oligo ant: 0.35; CYP2C19 inhib: 96*; CYP2C9 act: 0.6; CYP2C19 activ: 0; CYP2C9 inhib: 45

Results for Nc1nc2n(n1)C(c1cccs1)CC(c1ccc(Br)cc1)N2 (stereo not drawn) ?
PTK2B oligo ant: -3.2*; CYP2C19 inhib: 66*; CYP2C9 act: 0.7; CYP2C19 activ: 0.3; CYP2C9 inhib: 27

How did CCC(=O)N1CCN(c2ccccc2NC(=O)COc2cc(C)ccc2C(C)C)CC1 do in these assays?
PTK2B oligo ant: -2.7; CYP2C19 inhib: 93*; CYP2C9 act: 0; CYP2C19 activ: 0.1; CYP2C9 inhib: 96*

How did CN(C)c1ccc(CNCCC2(O)CCOC(C)(C)C2)cc1 (stereo not drawn) do in these assays?
PTK2B oligo ant: 0.48; CYP2C19 inhib: 53*; CYP2C9 act: 1; CYP2C19 activ: 0.5; CYP2C9 inhib: 4

From PubChem BioAssay
